Screening data (PubChem)
Rows were chosen to be rich in hits. Some 5.9% of all compounds tested hit in one or more screens of this group.
RORg inh – inhibitors of mouse ROR gamma transcriptional activity; P51450; Drosophila S2 Gal4-RORgamma UAS-luciferase reporter, 20 h; Potency, µM (top dose mostly 53.6 µM), for the others: at the highest dose activity change, negative = inhibition, usual class: inhibitors; 310,000 tested, 5.4% active; AID 2551; also: potency is read from the fitted curve at half-maximal effect; nearly all actives have a fitted effect of over 60% in size
Target sequence (P51450 whole entry, looked up, the tested form may be a part): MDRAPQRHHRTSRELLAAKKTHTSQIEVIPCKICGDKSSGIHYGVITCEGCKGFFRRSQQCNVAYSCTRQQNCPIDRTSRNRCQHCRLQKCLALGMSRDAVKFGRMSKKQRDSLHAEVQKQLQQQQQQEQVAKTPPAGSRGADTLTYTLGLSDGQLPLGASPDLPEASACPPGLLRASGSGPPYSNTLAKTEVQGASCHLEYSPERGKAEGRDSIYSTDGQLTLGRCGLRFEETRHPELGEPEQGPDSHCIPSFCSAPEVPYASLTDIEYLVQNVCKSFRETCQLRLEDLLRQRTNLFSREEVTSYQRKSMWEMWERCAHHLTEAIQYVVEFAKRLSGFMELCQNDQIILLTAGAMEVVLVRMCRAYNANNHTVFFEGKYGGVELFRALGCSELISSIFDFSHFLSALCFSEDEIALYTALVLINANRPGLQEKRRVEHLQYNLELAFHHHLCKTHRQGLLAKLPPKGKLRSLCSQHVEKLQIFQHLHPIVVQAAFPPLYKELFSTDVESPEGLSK
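Using a luciferase readout, inhibitors were identified by reduced reporter activity in Drosophila cells coexpressing a copper-inducible Gal4–ROR gamma fusion and UAS-driven Photinus luciferase, incubated 20 hr after 700 uM copper sulfate.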
GALK inhibitor – galactokinase (human) inhibition; Purified GALK, Kinase-Glo residual ATP luminescence; Potency, µM (titrated, usually from 57.5 µM), for the others: top-dose activity change, negative = inhibition, hits mostly inhibitors; 270,000 tested, 0.007% active; AID 1868; also: potency is read from the fitted curve at half-maximal effect
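Kinase-Glo Plus luminescence measured ATP left after a 1 h room-temperature reaction. The reaction used 5 nM GALK, 100 uM galactose and 35 uM ATP at pH 8.0 (20 mM HEPES, 5 mM MgCl2, 60 mM NaCl, 1 mM DTT, 0.01% BSA).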
FBPA coupling cs – inhibits coupling enzyme system, counter-screen for aldolase hits; coupling enzyme system counterscreen, AmpLite Red fluorescence; activity change, negative = inhibition, % at 58.2 µM, hits read low; 290,000 tested, 0.67% active; AID 2472; in the data active = activity change below about -30%
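Counterscreen of the coupled detection system alone, without aldolase: glyceraldehyde-3-phosphate coupling enzymes plus AmpLite Red readout. Compounds at 57.5 uM final, 10 min RT preincubation, 20 min RT reaction, fluorescence 525/598 nm.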
TrxR1 inh – rat TrxR1 inhibition; O89049; recombinant rTrxR1, NADPH fluorescence consumption, selenite substrate; Potency, µM (series often up to 114 µM), for inactives: top-dose activity change, negative = inhibition, actives largely listed as inhibitors; 390,000 tested, 1% active; AID 588453; also: potency is read from the fitted curve at half-maximal effect; nearly all actives have a fitted effect of over 65% in size
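Rat TrxR1 (90 nM in the dispensed reagent) was pre-reduced with 400 uM NADPH for 5 min at room temperature, then incubated with compound for 15 min. After 400 uM selenite was added, NADPH fluorescence (Ex 340/Em 450 nm) was followed for 8 min.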
TrxR1 substrate – rat thioredoxin reductase 1 substrate activity | 390,000 tested, 0.01% active | purified TrxR1 substrate turnover, NADPH consumption readout | Potency, µM (doses to about 114 µM), for the others: at the top dose activity change, negative = substrate turnover | O89049; also: potency is read from the fitted curve at half-maximal effect; nearly all actives have a fitted effect of over 50% in size
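Rat TrxR1, dispensed at 90 nM, was prereduced with 400 uM NADPH (final) for 5 min at ~22 deg C, then incubated with compound 15 min before 400 uM selenite. A first-read NADPH fluorescence drop versus no-compound background flagged substrates.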
Gal4-VP16 FLuc – inhibits Gal4-VP16 luciferase reporter, ROR gamma counter-screen; Drosophila S2 Gal4-VP16 UAS-luciferase, luminescence, 20 h; Potency, µM (highest dose often 53.6 µM), without a hit: at the highest dose activity, negative = inhibition, usual class: inhibitors; 310,000 tested, 3.5% active; AID 2546;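 also: Gal4-VP16 expression switched on by copper sulfate through the metallothionein promoter; potency is read from the fitted curve at half-maximal effect; nearly all actives have a fitted effect of over 50% in size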
The depositor's hits bear a star; ? = inconclusive; · = no result shown; [ ] = remark or other dose. Unless noted, calls follow the shape of the dose curve; as a rule, active = well fitted curve in the direction sought with a large enough effect; inconclusive = small, poorly fitted or top-dose-only effect, or another doubt; inactive = no such curve, though single readings can be large; an effect the other way counts as inactive or inconclusive. % is scaled to controls: 0 for no effect and ±100 for the full control effect.

SMILES	RORg inh	GALK inhibitor	FBPA coupling cs	TrxR1 inh	TrxR1 substrate	Gal4-VP16 FLuc
CC1(OC(=O)C2CCCC2)C(=O)C=C2C=C(c3ccsc3)N(CCN3CCOCC3)C=C2C1=O (stereo unspecified)	-1%	-1%	-44*	·	·	-4%
COc1ccc(-c2cc(C(F)F)n3ncc(C(=O)n4ccnc4C)c3n2)cc1	32%	0%	2	18%	133%	-1%
Cc1cc(-c2ccc3c(c2)COc2c4ccccc4nn2-3)on1	·	·	·	2%	-2%	·
Cc1[nH]c(=O)[nH]c(=O)c1S(=O)(=O)N1CCC(C(=O)N2CCN(c3cccc(C(F)(F)F)c3)CC2)CC1	18%	4%	-1	7%	-2%	-13%
Cc1onc(-c2ccccc2Cl)c1C(=O)N(C)C1CCCCC1	-14%	1%	1	5%	6%	2.5µM*
O=C(Nc1nnc(C2=COCCO2)o1)c1ccc(F)cc1	0.89µM*	3%	-1	10%	-1%	0.79µM*
CC(C)(C)OC(=O)NCCCC[C@H](NC(=O)c1[nH]cnc1C(=O)Nc1ccc(CNC(=O)OC(C)(C)C)cc1)C(=O)OC(C)(C)C	?	-2%	-10	-4%	-12%	-4%
FC(F)Oc1ccc(-c2csc(NNC3=NCCCCC3)n2)cc1	?	-5%	-4	24%[57.1 µM]	-4%	4%
CC(C)C(=O)N1CCN(c2ccccc2NC(=S)NC(=O)c2cccs2)CC1	14µM*	5%	-1	8%	12%	?
COc1ccccc1CNS(=O)(=O)CCNC1CCCCC1	·	·	·	12%	7%	·
COc1ccc(C)cc1NC(=O)c1noc2c1CSc1ccccc1-2	·	·	·	14%	8%	·
Cc1c(C(=O)Nc2nc(-c3ccccn3)cs2)oc2ccccc12	·	·	·	-16%	1%	·
O=C1C2C(C(=O)N1/N=C/c1ccc([N+](=O)[O-])o1)C1C=CC2C12CC2 (stereo unspecified)	?	1%	-4	56µM*	-12%	20µM*
O=C(Nc1cccc(Cl)c1)N1CCc2ccccc2C1	32%	-2%	-8	30%	5%	7%
CCC(=O)OCC(=O)C1(OC(=O)CC)[C@H](C)C[C@H]2[C@H]3[C@H]([C@@H](O)C[C@@]21C)[C@@]1(C)C=CC(=O)C=C1C[C@H]3Cl (stereo partly specified)	·	·	·	-7%	-12%	·
COc1cccc(/C=N\NC(=O)C2C(=O)NCC2c2ccccc2)c1O (stereo unspecified)	8.9µM*	3%	2	12%[57.1 µM]	-1%[57.1 µM]	?
Cc1nn(-c2ccccc2)c2sc(C(=O)Nc3ccc(Br)cc3)cc12	·	·	·	10%	16%	·
Cc1sc2ncnc(N3CCC(C(=O)NNC(=O)c4ccccc4Cl)CC3)c2c1C	12%	-9%	·	-15%	-11%	0%
Brc1ccc(C2Nc3cccc4cccc(c34)N2)s1	-34%	1%	-5	5µM*	-4%	-5%
COc1cccc(C(=O)NC(=S)Nc2ccc3c4c(cccc24)CC3)c1	3.5µM*	-3%	-1	-37%	9%[57.1 µM]	11µM*
COc1ccc(-c2cn3cc(C)ccc3n2)cc1OC	11µM*	0%	-11	-34%	306%	?
CC1=C(C(=O)OC(C)C)[C@@H](c2ccc(C)o2)NC(=O)N1	-5%	·	1	14%[57.1 µM]	5%[57.1 µM]	-14%
CCN(C[C@H]1N[C@@](Cc2ccccc2)(C(=O)OC)[C@H]2C(=O)N(Cc3ccccc3)C(=O)[C@@H]12)C(C)=O	·	·	·	18%	-2%	·
COc1cccc(NS(=O)(=O)c2ccc3[nH]cc(C(=O)N4CCCCCC4)c(=O)c3c2)c1	·	·	·	11%	8%	·
O=C(Nc1nnc(SCC(=O)N2CCCc3ccccc32)s1)c1ccc2ccccc2c1	6.3µM*	1%	7	42%[57.1 µM]	55%	5.6µM*
SMILES	RORg inh	GALK inhibitor	FBPA coupling cs	TrxR1 inh	TrxR1 substrate	Gal4-VP16 FLuc
O=c1[nH]c2ccccc2c(O)c1-[n+]1ccccc1	-2%	11%	0	28%	8%	-3%
COc1ccc(C)cc1NC(=O)/C=C/c1ccc(OC)c(S(=O)(=O)N2CCOCC2)c1	·	·	·	19%	-8%	·
Cc1ccc2cc(/C=C(\C#N)C(N)=O)c(N3CCCCC3)nc2c1	-42%	1%	1	-10%	-8%	-1%
C/C(=N\NC(=O)c1ccccc1OCc1ccc(F)cc1)c1ccccn1	·	·	·	21%	0%	·
COCC1CCN(Cc2c(C(=O)N3CCc4ccccc4C3)nc3ccc(Cl)cn23)C1 (stereo unspecified)	8%	-3%	·	16µM*	5%	14%
S=C(NCCc1cccc(Cl)c1)NC1CCCCC1	4.5µM*	1%	-1	6%	0%	5.6µM*
CCc1ccccc1NC1Nc2cc(C)nn2S1 (stereo unspecified)	5.6µM*	3%	2	8%[57.1 µM]	6%[57.1 µM]	13µM*
COc1ccc(CNC(=S)Nc2ccc3nc(N4CCOCC4)cc(C)c3c2)cc1	10µM*	-3%	-1	7%	9%	-93%
Cc1ccc(/C=N/NC(=S)NC2CCS(=O)(=O)C2)cc1 (stereo unspecified)	7.9µM*	0%	-1	-19%	-15%	5µM*
Cc1cc(=O)oc2c3c(ccc12)OCN(Cc1ccc(Cl)cc1)C3	·	·	·	20µM*	916%	·
O=C(NC(=S)Nc1ccc(N2CCOCC2)cc1)c1cncc(Br)c1	5µM*	0%	0	?	1%	8.9µM*
Cc1ccc(C(=O)NC(=S)Nc2cccc(NC(=O)c3ccccc3Cl)c2)cc1[N+](=O)[O-]	5.6µM*	1%	1	-13%	-8%	4µM*
COCCCN(C(=S)Nc1cc(Cl)cc(Cl)c1)C(C)c1ccncc1 (stereo unspecified)	?	-1%	-2	-11%	-6%	?
Cc1c(Cl)ccc2c(C(=O)NC(C)c3ccncc3)cc(-c3ccncc3)nc12 (stereo unspecified)	?	0%	-5	·	·	13µM*
Cn1cnc([N+](=O)[O-])c1Sc1ncccc1N	?	-4%	1	35µM*	-3%	-11%
Cc1cc(C)cc(Nc2ncc3c(n2)CCCC3=O)c1	11µM*	0%	-1	16%[57.1 µM]	5%[57.1 µM]	11µM*
COc1ccc(C2=C(C=C(C#N)C#N)C(c3ccccc3C)c3ccccc3O2)cc1OC (stereo unspecified)	?	0%	-2	-15%	-10%	-14%
COCCn1c(SCC(=O)NC2CCCCC2)nnc1-c1ccco1	14%	-1%	-1	6%[57.1 µM]	-11%	4%
O=C(Nc1ccccn1)c1ccc2ccccc2c1O	?	0%	-13	12%[57.1 µM]	-1%[57.1 µM]	13µM*
CCOc1ccc2nc(SC3CC(=O)N(c4cccc(OC)c4)C3=O)sc2c1 (stereo unspecified)	14µM*	1%	0	-26%	-8%	4µM*
